Screening data: PubChem BioAssay, National Center for Advancing Translational Sciences (NCATS)
This is a sample that favours compounds with a hit; in the whole collection about 3.3% have one here.
AmpC inh no detg = qHTS Inhibitors of AmpC Beta-Lactamase (assay without detergent). P00811. AmpC nitrocefin hydrolysis, absorbance 480 nm, 0.0001% Triton. Potency, µM (titrated, usually from 57.1 µM), for the others: top-dose activity change, negative = inhibition, actives largely listed as inhibitors. actives 0.52% (n = 330,000). AID 485341, 2010;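 note: plate controls were no compound for no effect and no enzyme for full effect; nearly all actives have a fitted effect of over 20% in size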
Target sequence (P00811 whole entry, looked up): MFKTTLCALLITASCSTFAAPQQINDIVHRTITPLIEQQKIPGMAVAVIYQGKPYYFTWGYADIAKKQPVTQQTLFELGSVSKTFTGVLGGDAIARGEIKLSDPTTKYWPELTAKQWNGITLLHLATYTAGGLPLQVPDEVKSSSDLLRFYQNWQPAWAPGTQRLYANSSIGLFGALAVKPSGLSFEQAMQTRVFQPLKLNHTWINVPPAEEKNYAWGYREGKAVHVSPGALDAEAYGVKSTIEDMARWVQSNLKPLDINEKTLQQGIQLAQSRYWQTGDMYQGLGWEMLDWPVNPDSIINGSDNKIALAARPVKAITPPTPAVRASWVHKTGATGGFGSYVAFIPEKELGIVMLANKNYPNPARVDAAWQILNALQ
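20 mM phosphate pH 7.0 + 0.01% (detergent screen) or 0.0001% Triton X-100; 5.3 nM AmpC reagent; cpd preinc 15 min RT; nitrocefin (800 uM stock) to start; A480 q20 s × 4 min; Activity was normalised to no-enzyme and no-compound control wells.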
TbPYK inhibitor = qHTS of Trypanosoma Brucei Inhibitors | pyruvate kinase (Trypanosoma brucei), Q57TT1 | actives 0.12% (n = 410,000) | Potency, µM (top dose mostly 76.8 µM), for inactives: top-dose activity, negative = inhibition, usual class: inhibitors | AID 624173, 2012 | TbPYK enzyme, Kinase-Glo Plus ATP luminescence, 45 min; note: % is set by controls: 0 for no effect and ±100 for the full control effect; nearly all actives have a fitted effect of over 50% in size
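Enzyme and substrate buffer are dispensed first and compound is pin-transferred. ADP at 130 uM final then starts the reaction, which runs 45 min at room temperature. Detection reagent is added for 10 min before luminescence is imaged.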
SARS PLP yeast = qHTS of Yeast-based Assay for SARS-CoV PLP | actives 0.19% (n = 330,000) | S. cerevisiae expressing SARS-CoV PLpro, growth rescue | Potency, µM (highest dose often 32.9 µM), for the others: at the highest dose activity, positive = growth rescue, hits mostly activators | AID 485353, 2010; calls by dose curve; note: 0% is about no effect; nearly all actives have a fitted effect of over 55% in size
RE007 growth inh = qHTS Assay for Inhibitors of the HIV-1 protein Vpr. S. pombe RE007 Vpr strain, BacTiter-Glo ATP luminescence, 24 h. AID 651644, 2012. Potency, µM (doses to about 92.2 µM), for inactives: top-dose activity change, negative = less growth, hits mostly inhibitors. actives 0.21% (n = 360,000); active = well fitted falling curve with a large enough effect; inconclusive = small, poorly fitted or top-dose-only effect; inactive = no such curve, though single readings can be large or run the other way; note: % is set by controls: 0 for no effect and ±100 for the full control effect; nearly all actives have a fitted effect of over 50% in size
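Fission yeast strain RE007, carrying one chromosomally integrated HIV-1 vpr copy, was seeded at OD 0.01 in PMG+AL medium with 23 nL pinned compound. After 24 h at 30 °C and 99% humidity, viability was read by BacTiter-Glo luminescence.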
AmpC detergent = qHTS Inhibitors of AmpC Beta-Lactamase (assay with detergent); AmpC hydrolysis of nitrocefin, absorbance 480 nm, 0.01% Triton; Potency, µM (titrated, usually from 114 µM), inactives show at the highest dose activity change, negative = inhibition, most hits filed as inhibitors; actives 0.041% (n = 370,000);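 note: 0% = no-compound wells and -100% = no-enzyme wells; nearly all actives have a fitted effect of over 25% in size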
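AmpC (5.3 nM in the dispensed reagent) in 20 mM phosphate pH 7.0 with 0.01% (detergent screen) or 0.0001% Triton X-100 was preincubated with compounds for 15 min at room temperature. Nitrocefin was then added from an 800 uM solution, and hydrolysis was followed at 480 nm.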
Sm TGR inh = qHTS Assay for the Inhibitors of Schistosoma Mansoni Peroxiredoxins. Schistosoma mansoni thioredoxin glutathione reductase (TGR), Q962Y6. purified TGR, DTNB reduction, TNB absorbance 405 nm. Potency, µM (highest dose often 114 µM), inactives show at the highest dose activity change, negative = inhibition, hits mostly inhibitors. actives 3% (n = 360,000). AID 485364, 2010; note: % is set by controls: 0 for no effect and ±100 for the full control effect; nearly all actives have a fitted effect of over 60% in size
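First, TGR (20 nM dispensed) and NADPH were mixed with compound. Second, a 15 min room-temperature incubation followed. Third, further NADPH and then DTNB were added to start the reaction. Finally, TNB absorbance was monitored kinetically.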
An asterisk follows results filed as active; ? = inconclusive; / = no result shown; ! = a repeat was not active; [ ] = another dose, or the depositor's remark. Unless noted, calls come from the whole dose curve; as a rule, active = well fitted curve in the direction sought with a large enough effect; inconclusive = small, poorly fitted or top-dose-only effect, or another doubt; inactive = no such curve, though single readings can be large; an effect the other way counts as inactive or inconclusive. Potency is the fitted concentration of half-maximal effect.

SMILES | AmpC inh no detg | TbPYK inhibitor | SARS PLP yeast | RE007 growth inh | AmpC detergent | Sm TGR inh
CC(=O)NS(=O)(=O)c1ccc(NC(=O)/C=C/c2ccco2)cc1 | -15% | -3% | 0% | 25% | -5% | 3.5µM*
O=C(O)c1cccc(NC(=S)NC(=O)c2ccc3ccccc3c2)c1 | -32% | 3% | 2% | 3% | 1% | 25µM*
O=C(Oc1ccc2c(=O)c(Cl)coc2c1)c1ccncc1 | 14% | -7% | -2% | 6% | ? | 8.9µM*
COc1ccc(Cl)cc1C(=O)OCC(=O)Nc1cccnc1Cl | -2% | 4% | -3% | -16% | 8% | 2%
CCOC(=O)c1c(-c2ccccc2)csc1NC(=O)c1cc(-c2ccc(Cl)cc2)on1 | / | -1% | / | / | 22% | 2%
C#CCNC(=O)C1=C[C@@H](c2ccc(Br)cc2)[C@H](CCCO)[C@@H](OCC)O1 | 87% | -3% | 2% | 7% | 4% | -7%
COc1ccc(C(=O)C[n+]2cn(C(F)F)c3ccccc32)c(F)c1 | -22% | -1% | -8% | 38% | 3% | 10µM*
Cc1cc(Cl)ccc1OCC(=O)Nc1nc(-c2cccnc2)cs1 | -19% | 0% | 1% | 15% | 9% | -1%
COc1cccc(C#Cc2c(CO)[nH]c3ccccc23)c1 | -35% | -11% | 1% | -2% | 2% | 32µM*
O=C1CSC(=S)N1/N=C/c1cc(Br)c(O)c(Br)c1 | ? | -21% | -5% | 5% | ? | 20µM*
O=C(NCC(c1ccc2c(c1)OCO2)N1CCOCC1)c1ccccc1F (stereo not given) | / | -7% | / | / | 3% | -14%
CCOc1cc(/C=C2\CN(CC)C/C(=C\c3ccc(O)c(OCC)c3)C2=O)ccc1O | -2% | -6% | -3% | -4% | ? | 40µM*
COc1ccc(N(CC(=O)N2CCCCC2)S(=O)(=O)c2ccccc2)c(OC)c1 | 8.9µM* | 4% | 11% | -6% | 3% | -7%
CNc1ccc(Br)cc(C(=O)/C=C/c2ccc(OC)cc2OC)c1=O | ? | -18% | -29% | -16% | ? | ?
Cc1cncn1CCc1nc2c3ccccc3nc(SCC(=O)Nc3ccccc3F)n2n1 | / | -7% | / | / | 1% | -3%
COc1ccc(N(CC(=O)NCc2ccco2)S(C)(=O)=O)cc1OC | -8% | -3% | -7% | -11% | -14% | -9%
O=C1CNC(=S)N1CCOc1ccccc1 | 16% | 1% | 0% | 10% | -4% | -2%
Cn1nnnc1SCCCNCc1cc(Cl)ccc1OCc1ccc(F)cc1 | / | 0% | / | / | 21% | 5%
Cc1ccc(C(=O)CCS(=O)(=O)c2ccc(F)cc2)cc1 | -26% | -12% | -4% | -24% | 5% | 0.32µM*
COc1cc(OC)cc(C(=O)N[C@H](C(=O)OCC(=O)c2ccc3c(c2)NC(=O)CO3)C(C)C)c1 | -3% | -8% | -5% | 0% | -8% | 0%
COc1cccc(Cn2ncc3c4sc(B(O)O)cc4n(C)c3c2=O)c1 | 2.2µM* | / | -7% | / | 1.1µM* | -2%
C=CCN(C(=O)CCS(=O)(=O)c1cccc2nsnc12)c1ccccc1 | -6% | -9% | -12% | -5% | -11% | 25µM*
CCOc1ccc(C(=O)OCC(=O)NCc2ccco2)cc1OCC | -10% | -6% | -2% | 14% | ? | 45µM*
O=C(OC1CCCCC1)c1ccc2c(c1)C1C=CCC1C(C(=O)O)N2 (stereo not given) | -23% | / | 4% | / | -8% | 3.2µM*
CCN(CC)c1ccc(NC(=S)NC(=O)c2ccco2)cc1 | -21% | -1% | -2% | -2% | ? | 11µM*
SMILES | AmpC inh no detg | TbPYK inhibitor | SARS PLP yeast | RE007 growth inh | AmpC detergent | Sm TGR inh
O=C(CSc1ccc2nnc(-c3ccncc3)n2n1)NCc1ccco1 | -6% | -5% | 14% | 3% | 1% | 3.2µM*
Cc1nn(S(=O)(=O)c2ccc(C(C)C)cc2)c(C)c1S(=O)(=O)N1CCCCCC1 | / | -3% | / | / | 5% | -12%
Cc1c(C2(O)CCCCC2)[nH]c2ccc(C(F)(F)F)cc12 | -11% | 4% | -2% | 40µM* | / | /
Cc1ccc(CNC(=O)c2cn(C3CCCC3)c(=O)c3c2c2ccccc2n3C)o1 | / | / | / | / | 8% | 8.9µM*
CSc1nc(-c2ccco2)nn1C(=O)c1ccc(C)cc1 | -17% | 2% | 1% | -7% | ? | ?
Cc1ccc(CNC(=O)CSc2nc3c(sc4ccccc43)c(=O)n2CCCC(=O)NCCO)cc1 | / | 0% | / | / | -12% | 5%
CCOC(=O)c1cccc(NC(=O)C2=C(C)C(=O)OC23CCCCC3)c1 | / | 4% | / | / | 17% | 1%
CCSc1ncc(Cl)c(C(=O)Nc2c(C(=O)Nc3ccc(Cl)cc3)oc3ccccc23)n1 | / | -11% | / | / | 2% | ?
O=C(NCc1ccoc1)c1ccc(NC(=O)c2ccccc2Cl)cc1 | -29% | -11% | -4% | 17% | -11% | 35µM*
S=c1[nH]c2cc3ccccc3cc2[nH]1 | -25% | -27% | -4% | 7% | -4% | 8.9µM*!
O=C(c1ccco1)N1CCN(/C(=N/S(=O)(=O)c2cccs2)c2ccccc2Cl)CC1 | 7.1µM* | 5% | 1% | 19% | 6% | -32%
Nc1ccccc1SC1CC(=O)N(c2ccc3c(c2)OCCO3)C1=O (stereo not given) | -35% | -5% | 1% | 3% | 7% | 9%
CCOC(=O)c1cc(-c2ccccc2)n(CC(=O)NC2CCC(C)CC2)c1C (stereo not given) | / | -8% | / | / | 8% | 16%
O=C(O)c1ccc(/C=N/NC(=O)c2ccc(CN3c4cccc5cccc(c45)S3(=O)=O)cc2)cc1 | 28µM* | 4% | 0% | -8% | -13% | -10%
Cc1ccc(NC(=O)C2CCN(S(=O)(=O)c3ccc4[nH]c5c(c4c3)CCCCC5)CC2)cc1 | / | -1%[15.4 µM] | / | / | 5% | 6%
O=C(O)c1ccccc1NS(=O)(=O)c1cccc(-n2sc3ccccc3c2=O)c1 | -56% | 5µM* | -1% | 1% | ? | ?
CCOC(=O)c1ccc(-n2c(CN3CCC(C(N)=O)CC3)nc3ccc([N+](=O)[O-])cc3c2=O)cc1 | 19% | -9% | -1% | -2% | ? | 11µM*
COc1cccc(NC(=O)C(=O)NCC(c2ccc3c(c2)OCO3)N2CCOCC2)c1 (stereo not given) | / | -7% | / | / | 1% | 7%
O=C(CSc1ccc(-c2ccco2)nn1)c1ccc(F)cc1 | -29% | 20µM* | -7% | -11% | ? | 20µM*
